# Source: PubChem (several laboratories)
# Compounds with a hit are over-represented: about 3.3% of the library has one in this group of screens.
# sPLA2-III inh – Inhibits HGIII-sPLA2 liposome hydrolysis, primary screen. 370,000 tested, 0.56% active. QFRET BODIPY PC-A2 liposome hydrolysis, fluorescence. Q9NZ20. inhibition, % at 12.2 µM;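 active = inhibition above mean plus 3 SD of compounds lying within the high and low control bounds, cut at about 19% in these data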;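 note: 0% = median of test compound wells and 100% = no enzyme DMSO wells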
# Target sequence (Q9NZ20 whole entry, looked up): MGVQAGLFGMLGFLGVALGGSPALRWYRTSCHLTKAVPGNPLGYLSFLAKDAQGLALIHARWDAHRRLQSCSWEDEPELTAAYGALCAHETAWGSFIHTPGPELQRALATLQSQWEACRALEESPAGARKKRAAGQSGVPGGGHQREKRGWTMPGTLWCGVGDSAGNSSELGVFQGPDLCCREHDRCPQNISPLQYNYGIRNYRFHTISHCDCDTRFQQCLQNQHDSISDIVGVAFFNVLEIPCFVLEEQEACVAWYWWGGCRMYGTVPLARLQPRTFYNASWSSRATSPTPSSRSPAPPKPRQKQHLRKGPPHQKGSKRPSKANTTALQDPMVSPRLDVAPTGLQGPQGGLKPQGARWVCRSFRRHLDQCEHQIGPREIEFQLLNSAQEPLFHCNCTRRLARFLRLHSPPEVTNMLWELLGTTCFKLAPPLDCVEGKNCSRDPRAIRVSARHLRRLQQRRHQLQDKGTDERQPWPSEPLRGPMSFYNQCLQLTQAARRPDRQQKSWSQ
# GRIN3A LBD mod – modulators (binders) of human NR3A ligand-binding domain. NR3A LBD differential scanning fluorimetry, Tm shift; 0% = protein alone, 100% = glycine-bound protein. Tm shift relative to glycine control, % at 25 µM. 340,000 tested, 2.5% active. AID 1259313;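 active = melting temperature shift of at least 10% of the positive control shift, at one fixed dose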
# SUMO HTRF inh – blocks human SUMOylation mediated by UBC9; P63279; HTRF SUMOylation assay, SAE1/SAE2 + UBC9, in vitro; inhibition, % at 35 µM; 290,000 tested, 0.36% active; in the data active = inhibition above about 50%, passing the limit was not always enough; inconclusive = no clear call, values can overlap the other calls
# UBC13 polyUb – inhibitors of human UBC13 polyubiquitin chain formation; inhibition, % at 20 µM; P61088; 330,000 tested, 0.47% active; TR-FRET; in the data active = inhibition above about 45%, passing the limit was not always enough; inconclusive = no clear call, values can overlap the other calls
# Target sequence (P61088 whole entry, looked up): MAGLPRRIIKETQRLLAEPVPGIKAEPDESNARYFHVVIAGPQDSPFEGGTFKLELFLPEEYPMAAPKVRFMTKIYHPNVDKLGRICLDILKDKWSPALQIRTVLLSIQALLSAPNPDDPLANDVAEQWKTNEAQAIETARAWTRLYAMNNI
# hGIII sPLA2 conf – human GIII-sPLA2 inhibition, confirmation; shares compounds with sPLA2-III inh; recombinant hGIII-sPLA2, BODIPY PC-A2 QFRET fluorescence; inhibition, % at 12.2 µM; 2,000 tested, 34% active; AID 743280;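 active = mean inhibition across triplicates above the hit cutoff set in the earlier primary screen, cut at about 19% in these data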;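 note: 0% = enzyme with DMSO and 100% = DMSO wells lacking enzyme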
# BODIPY interf – counter-screen for HGIII-sPLA2 inhibitors: 535nm fluorescence interference; AID 743282; BODIPY FL product fluorescence interference, QFRET; shares compounds with sPLA2-III inh; 2,000 tested, 8.5% active; inhibition, % at 12.2 µM;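 active = average inhibition above the solvent-only control mean plus 3 SD, cut at about 6% in these data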;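 note: 0% = DMSO with substrate plus product and 100% = DMSO with substrate alone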
# BODIPY interf DR – 535nm optical interference dose response, HGIII-sPLA2 counter-screen; shares compounds with sPLA2-III inh; 240 tested, under 10 active; IC50, µM; AID 743455; BODIPY FL product fluorescence interference, cell-free;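 active = IC50 at or below 10 µM; inactive = IC50 above 10 µM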
# * marks the source's active call; other numbers are inactive results; ? = inconclusive; · = no result given.
SMILES,sPLA2-III inh,GRIN3A LBD mod,SUMO HTRF inh,UBC13 polyUb,hGIII sPLA2 conf,BODIPY interf,others
COc1cc(OC)c(C2Nc3cccc4cccc(c34)N2)c(OC)c1,22*,-1,74,-25,37*,-3,BODIPY interf DR=>122
COc1ccc(S[C@]2(C(=O)N3CCOCC3)CC(=O)N(c3ccc(C#N)cc3)[C@@H]2c2ccc(OC)cc2)cc1,-10,·,·,·,·,·,
CCC(C)NS(=O)(=O)c1ccc(NC(=O)C2CCCO2)cc1 (stereo not given),1,-3,10,-5,·,·,
CC(=O)Nc1cccc(-c2csc(Nc3ncccn3)n2)c1,-5,·,11,·,·,·,
CCc1ccc(NC(=O)NNC(=O)c2cc3ccccc3cc2O)cc1,27*,10*,·,9,16,1,
COc1ccc(CNC(C)CCc2ccccc2)cc1 (stereo not given),20*,-1,10,-1,9,-16,
COC(=O)C1=NN(c2cccc(C)c2)C2C(=O)N(c3ccccc3OC)C(=O)C12 (stereo not given),20*,4,19,6,-2,-2,
S=C(Nc1ccc2nsnc2c1)NC1CCCCC1,10,-5,94,0,·,·,
Cc1cnn(CCC(=O)NNC(=S)NCC(C)C)c1,22*,0,16,-9,8,-2,
COc1cc(C(=O)NCc2ccccc2)ccc1OC(F)F,4,5,9,-5,·,·,
O=[N+]([O-])c1ncccc1OCCOc1ccc(Cl)cc1Cl,-14,·,·,·,·,·,
CCn1c(O)c(/C=C2\C=NN=C2c2ccccc2)sc1=S,-23,-2,-1,4,·,·,
COc1ccc(S[C@]2(C(=O)N3CCN(c4ncccn4)CC3)CC(=O)N(c3ccc(Cl)cc3)[C@@H]2c2ccc(OC)cc2)cc1,-2,·,·,·,·,·,
Cn1c(-c2cccc3ccccc23)n[nH]c1=S,20*,2,-8,1,5,-4,
O=C(CN1C(=O)C2(OCCCO2)c2ccccc21)NCc1ccc(F)cc1,2,·,·,·,·,·,
O=C(Nc1ccc(Cl)cc1Cl)NC1CCN(S(=O)(=O)c2ccc(F)cc2)CC1,21*,21*,-60,-10,-26,-3,
Cc1ccc(Cl)cc1-c1cc(C(=O)Nc2ccc(F)cc2)[nH]n1,-3,·,·,·,·,·,
COc1cccc(N=NC2C(=O)N(C(N)=S)N=C2C)c1 (stereo not given),23*,0,·,-13,14,-2,
CC(C)C(=O)Nc1ccc(C(=O)Nc2ccc(Br)cc2F)cc1,-2,-5,8,-3,·,·,
C/C(=N\NC(=O)c1ccc(CN2CCc3ccccc3C2)cc1)c1ccccc1O,33*,-3,-4,6,24*,-21,
CCCCNC(=O)O[C@H]1CC[C@@]23CCCN2C(=O)CCC[C@H]3[C@H]1CCC,16,·,·,·,·,·,
c1ccc(N2CCN(c3ccccc3)C2c2cccnc2)cc1,24*,10*,-21,0,4,-12,
CC(C)n1cnc2cc(NCc3ccccn3)ccc21,8,-1,-5,0,·,·,
CCCN(CC1CC1)C(=O)CNc1nnnn1-c1ccccc1,1,·,·,·,·,·,
CCS(=O)(=O)Nc1ccc2c(c1)C(=O)N(C)[C@@H]1CC[C@H](CC(=O)NCCOC)O[C@H]1CO2,0,·,·,·,·,·,
SMILES,sPLA2-III inh,GRIN3A LBD mod,SUMO HTRF inh,UBC13 polyUb,hGIII sPLA2 conf,BODIPY interf,others
CCOc1ccc2c(c1)-c1c(ssc1=S)C(C)(C)N2C(=O)CSC1=NCCS1,36*,-10,-2,-8,20*,-8,
COc1ccc(C(=O)/C(C#N)=N/Nc2ccccc2[N+](=O)[O-])cc1,-6,2,3,-48,·,·,
Cc1ccc(S(=O)(=O)N2CCCC(C(=O)Nc3c(C)n(C)n(-c4ccccc4)c3=O)C2)cc1C (stereo not given),-1,·,·,·,·,·,
CCN(CC)C(=O)c1ncn2c1c(=O)[nH]c1ccccc12,20*,·,·,·,6,-2,
Cc1n[nH]c(=S)n1/N=C/c1ccccc1,22*,-2,1,-2,21*,-6,
C#CCOCCOCCOCCNc1nc(N2CCN(C(=O)[C@H](C)n3cc(CCCN=C(N)N)nn3)CC2)nc(N2CCN(C(=O)[C@H](CCCCN)n3cc(CCCC)nn3)CC2)n1,·,·,18,·,·,·,
Cc1ccc(-n2c(SCC(=O)NNC(=S)Nc3ccccc3)nc3ccccc3c2=O)cc1,30*,-1,-45,-3,26*,2,
COc1ccc(Cn2ccc3ccc(-c4ccc5ccn(C(=O)c6ccccc6OC)c5c4)cc32)cc1,1,·,·,·,·,·,
CN1/C(=C/C(=S)NC(=O)C2(C)CC2(Cl)Cl)C(C)(C)c2ccccc21 (stereo not given),27*,0,-17,-36,8,3,
O=C(CN[C@@H](Cc1c[nH]c2ccccc12)C(=O)NCCc1c[nH]c2ccccc12)NC1CCCCC1,-52,·,·,·,·,·,
Cc1ccsc1/C=N/NC(=O)c1nnn(-c2nonc2N)c1CN(C)c1ccccc1,-16,2,4,-25,·,·,
Cn1nnc(NC(=S)NC(=O)c2cccs2)n1,3,-1,9,-9,·,·,
CCN(CC)c1ccc(C(=C2C=CC(=[N+](CC)CC)C=C2)c2ccc(N(CC)CC)cc2)cc1,60*,351*,·,·,61*,-15,BODIPY interf DR=>122
C(#CC1=CCCCC1)CNCC1CC1,-1,·,·,·,·,·,
CCc1ccc(NC(=S)Nc2ccc3cn[nH]c3c2)cc1,19*,14*,40,-4,11,-6,
CCCC(=O)Nc1c(-c2ccccc2)c(=O)c(C)nn1-c1ccccc1,20*,0,13,-3,-3,-7,
C/C(CC(C)(C)C1CCCCC1)=N\NC(N)=S,20*,0,2,7,19*,-3,
Cn1c(=O)c(C(=O)NNC(=O)c2ccccc2Br)c(O)c2ccccc21,30*,-2,-10,10,2,4,
O=C(OCCN1C(=O)c2cccc3c(N4CCOCC4)ccc(c23)C1=O)c1ccc(Cl)cc1,-10,7,35,7,·,·,
O=C(NCCc1ccc(F)cc1)c1ccc(Sc2ccccc2Cl)c([N+](=O)[O-])c1,11,·,·,·,·,·,
C/C(=N\Nc1ncc(Cl)cc1Cl)c1ccc2c(c1)OCO2,20*,0,2,5,4,-5,
COc1ccccc1-c1nnc(SCC#CCOC(=O)c2ccc(F)cc2)o1,-1,·,·,·,·,·,
CC(C)CCNC(=S)Nc1ccccc1F,20*,14*,7,-5,9,-1,
O=c1cc(-c2ccccc2)cc(-c2ccccc2)n1O,21*,-4,·,-1,12,-10,
